Assay results as given in the antibiotic and cytotoxicity screens of Wong et al. (2023).
About 3,300 (8.5%) of roughly 39,000 compounds were called active. The full list was thinned out, with actives kept by preference.

These molecules were tested on HepG2 (assay: cytotoxicity call (relative viability < 0.9)). Settings: 10 µM.

Row | Compound | cytotoxicity call
1 | C[C@H](CO)N1C[C@H](C)[C@@H](CN(C)Cc2ccc(Oc3ccccc3)cc2)Oc2ccc(NC(=O)Nc3ccccc3)cc2CC1=O | inactive
2 | C[C@H]1CCCCO[C@@H](CN(C)C(=O)Nc2ccc(F)cc2)[C@@H](C)CN([C@@H](C)CO)C(=O)c2cc(NS(=O)(=O)c3ccccc3)ccc2O1 | inactive
3 | C[C@@H]1CN([C@H](C)CO)C(=O)c2cc(NC(=O)CCCN(C)C)ccc2O[C@H]1CN(C)Cc1ccc(Oc2ccccc2)cc1 | active
4 | COC[C@@H](O)CNc1ncnc2c1CCNCC2 | inactive
5 | COc1ccccc1OC[C@@H](O)CO | inactive
6 | O=C(C[C@@H]1CC[C@@H]2[C@H](COC[C@@H](O)CN2S(=O)(=O)c2ccccc2F)O1)NCc1ccccc1F | inactive
7 | C[C@H](CO)N1C[C@H](C)[C@H](CN(C)S(=O)(=O)c2cn(C)cn2)Oc2ccc(NS(=O)(=O)c3ccc(F)cc3)cc2C1=O | inactive
8 | C[C@@H]1CN([C@@H](C)CO)C(=O)Cc2cc(NC(=O)c3ccncc3)ccc2O[C@@H]1CN(C)S(=O)(=O)c1cccs1 | active
9 | C[C@H](CO)N1C[C@H](C)[C@@H](CN(C)S(=O)(=O)c2ccccc2)Oc2cc(C#Cc3ccncc3)ccc2S1(=O)=O | active
10 | CC(C)(CO)c1cc2cc(NC(=O)C3(c4ccc5c(c4)OC(F)(F)O5)CC3)c(F)cc2n1C[C@@H](O)CO | inactive
11 | Cc1noc(C)c1NC(=O)Nc1ccc2c(c1)C(=O)N([C@H](C)CO)C[C@H](C)[C@H](CN(C)CC1CCCCC1)OCCCC[C@H](C)O2 | inactive
12 | N[C@H]1CCCC[C@@H]1OCc1ccccc1 | inactive
13 | CSc1ccc2c(c1)N(CCC1CCCCN1C)c1ccccc1S2.Cl (configuration not stated) | active
14 | CN1C(=O)/C(=C(/C#N)C(N)=O)c2ccccc21 | inactive
15 | CC=Cc1ccc(OC)cc1 | active
16 | COc1ccc(CN(C)C[C@@H]2OCCCC[C@H](C)Oc3ccc(NS(=O)(=O)c4ccccc4)cc3C(=O)N([C@H](C)CO)C[C@H]2C)cc1 | inactive
17 | C[C@H]1CN([C@@H](C)CO)C(=O)c2cc(NC(=O)Nc3cccc4ccccc34)ccc2O[C@@H]1CN(C)Cc1ccncc1 | inactive
18 | C[C@H](CO)N1C[C@H](C)[C@@H](CN(C)S(=O)(=O)c2cn(C)cn2)Oc2ccc(NS(=O)(=O)c3ccc(F)cc3)cc2C1=O | inactive
19 | C[C@@H]1CN([C@H](C)CO)S(=O)(=O)c2ccc(-c3ccccc3F)cc2O[C@@H]1CN(C)Cc1cncnc1 | inactive
20 | O=C(Cn1cc([N+](=O)[O-])cn1)n1cccn1 | inactive
21 | C[C@H](CO)N1C[C@H](C)[C@H](CN(C)Cc2ccc(Cl)c(Cl)c2)Oc2c(NC(=O)Nc3ccccc3)cccc2C1=O | inactive

Row | Compound | cytotoxicity call
22 | C[C@@H]1CCCCO[C@H](CN(C)C(=O)Nc2cccc3ccccc23)[C@H](C)CN([C@@H](C)CO)C(=O)c2cc(NS(=O)(=O)c3cn(C)cn3)ccc2O1 | inactive
23 | c1ccc(-c2n[nH]c3c2CCC3)cc1 | inactive
24 | C[C@@H]1CCCCO[C@@H](CN(C)Cc2ccc(C(=O)O)cc2)[C@H](C)CN([C@@H](C)CO)C(=O)c2cc(NS(=O)(=O)c3ccc(F)cc3)ccc2O1 | inactive
25 | C[C@@H]1CN([C@H](C)CO)C(=O)c2cc(NS(=O)(=O)c3ccc(Cl)cc3)ccc2O[C@H]1CN(C)Cc1ccc(-c2ccccc2)cc1 | inactive
26 | CCCCCCCCCCCCCCCCOc1nc2ccc(C)cc2c(=O)o1 | inactive
27 | COc1ccc([Si](C)(C)[C@H]2[C@H](CCn3cc([C@H](O)c4ccccc4)nn3)O[C@@]3(C(=O)N(Cc4ccc(N5C(=O)c6cccc7cccc5c67)cc4)c4ccccc43)[C@@H]2C)cc1 | inactive
28 | C[C@@H]1CCCCO[C@H](CN(C)Cc2ccc(C(F)(F)F)cc2)[C@H](C)CN([C@@H](C)CO)C(=O)c2cc(NS(=O)(=O)c3ccc(Cl)cc3)ccc2O1 | active
29 | C[C@@H]1CCCCO[C@@H](CN(C)C(=O)Cc2ccccc2)[C@H](C)CN([C@@H](C)CO)C(=O)c2cc(NS(=O)(=O)c3ccc(F)cc3)ccc2O1 | inactive
30 | C[C@H]1CN([C@@H](C)CO)C(=O)c2cc(NC(=O)Nc3ccc4c(c3)OCO4)ccc2O[C@@H]1CN(C)Cc1ccc(-c2ccccc2)cc1 | active
31 | C[C@@H]1CCCCO[C@H](CN(C)Cc2ccc(Cl)c(Cl)c2)[C@@H](C)CN([C@H](C)CO)C(=O)c2cc(NC(=O)Nc3ccc(F)cc3)ccc2O1 | active
32 | C[C@H]1CCCCO[C@@H](CN(C)Cc2ccc3c(c2)OCO3)[C@@H](C)CN([C@@H](C)CO)C(=O)c2cc(NC(=O)Nc3ccc(F)cc3)ccc2O1 | inactive
33 | Cc1ccc(S(=O)(=O)Nc2ccc3c(c2)C(=O)N([C@H](C)CO)C[C@@H](C)[C@@H](CN(C)C(=O)C2CCCCC2)OCCCC[C@@H](C)O3)cc1 | inactive
34 | C[C@@H]1CN([C@@H](C)CO)C(=O)c2cc(NC(=O)C3CCCCC3)ccc2O[C@@H](C)CCCCO[C@@H]1CN(C)Cc1ccccc1 | inactive
35 | COc1ccc(NC(=O)N(C)C[C@H]2OCCCC[C@H](C)Oc3ccc(NC(=O)Nc4ccc5c(c4)OCO5)cc3C(=O)N([C@H](C)CO)C[C@@H]2C)cc1 | inactive
36 | Cc1ccc(S(=O)(=O)Nc2ccc3c(c2)C(=O)N([C@H](C)CO)C[C@@H](C)[C@H](CN(C)C(=O)Nc2ccccc2)OCCCC[C@H](C)O3)cc1 | inactive
37 | C[C@@H]1CN([C@@H](C)CO)C(=O)c2cc(NC(=O)Nc3ccc(C(F)(F)F)cc3)ccc2O[C@@H](C)CCCCO[C@@H]1CN(C)Cc1ccncc1 | active
38 | C[C@H](CO)N1C[C@H](C)[C@@H](CN(C)Cc2ccccc2)Oc2c(NC(=O)CCCCCC(=O)Nc3ccccc3N)cccc2C1=O | inactive
39 | C[C@@H]1CN([C@H](C)CO)C(=O)c2cccc(NS(=O)(=O)c3cccs3)c2O[C@H]1CN(C)C(=O)Nc1cccc2ccccc12 | inactive
40 | CO[C@@H]1CN(C)C(=O)c2cc(NC(=O)NC3CCCCC3)ccc2OC[C@H](C)N(CCc2ccccc2)C[C@H]1C | active
41 | C[C@H]1CN([C@@H](C)CO)C(=O)Cc2cc(NS(=O)(=O)c3ccc(F)cc3)ccc2O[C@@H]1CN(C)Cc1ccc(Oc2ccccc2)cc1 | inactive
42 | C[C@@H]1CCCCO[C@H](CN(C)Cc2ccc(C(F)(F)F)cc2)[C@H](C)CN([C@@H](C)CO)C(=O)c2cc(NC(=O)NC3CCCCC3)ccc2O1 | active

Row | Compound | cytotoxicity call
43 | C[C@H](CO)N1C[C@H](C)[C@@H](CN(C)Cc2ccc(C(F)(F)F)cc2)OCCCC[C@H](C)Oc2ccc(NC(=O)Nc3ccc(F)cc3)cc2C1=O | inactive
44 | O=C(O)c1cn2cccc(O)c2n1 | inactive
45 | C[N+](C)(CCOc1ccccc1)Cc1ccccc1.O=C([O-])c1cc2ccccc2cc1O | inactive
46 | CC1CCN(C(=O)N2c3ccccc3Sc3ccccc32)CC1 | inactive
47 | COc1ccc(C(=O)Nc2ccc(CN3C(=O)[C@]4(O[C@H](CCO)[C@@H]([Si](C)(C)F)[C@@H]4C)c4ccccc43)cc2)cc1 | inactive
48 | C[C@@H]1CCCCO[C@@H](CN(C)S(=O)(=O)c2ccc(Cl)cc2)[C@@H](C)CN([C@H](C)CO)C(=O)c2cc(NC(=O)Cc3ccccc3)ccc2O1 | inactive
49 | Cc1noc(C)c1NC(=O)N[C@@H]1C=C[C@@H](CC(=O)N2CCN(C)CC2)O[C@@H]1CO | inactive
50 | C[C@H](CO)N1C[C@H](C)[C@@H](CN(C)C(=O)Nc2cccc(Oc3ccccn3)c2)OCc2cnnn2CCCC1=O | inactive
51 | O[C@H]1[C@H](O)[C@@H](O)[C@H]2O[C@@H]2[C@@H]1O | inactive
52 | C[C@H]1CCCCO[C@H](CN(C)Cc2ccc(Cl)c(Cl)c2)[C@@H](C)CN([C@@H](C)CO)C(=O)c2cc(NC(=O)Nc3ccc4c(c3)OCO4)ccc2O1 | active
53 | Cc1ccc(S(=O)(=O)N2C[C@H](O)COC[C@H]3O[C@H](CC(=O)NCCCN(C)C)CC[C@@H]32)cc1 | inactive
54 | CCS(=O)(=O)NCC[C@@H]1CC[C@H](NC(=O)Cc2ccccn2)[C@@H](CO)O1 | inactive
55 | C[C@H](CO)N1C[C@H](C)[C@@H](CN(C)S(=O)(=O)c2cccs2)OCCCC[C@H](C)Oc2ccc(NS(=O)(=O)c3cn(C)cn3)cc2C1=O | inactive
56 | C=C1C(CO)C(O)CC1n1cnc2c(=O)[nH]c(N)nc21.O (configuration not stated) | active
57 | Cc1ccc(OC(=O)N(C)C[C@H]2OCc3ccccc3-c3ccccc3C(=O)N([C@H](C)CO)C[C@H]2C)cc1 | inactive
58 | C[C@H](CO)N1C[C@H](C)[C@H](CN(C)S(=O)(=O)c2ccc(Cl)cc2)Oc2ccc(NS(=O)(=O)c3cn(C)cn3)cc2C1=O | inactive
59 | Cc1ccc(S(=O)(=O)Nc2cccc3c2O[C@H](CN(C)S(=O)(=O)c2c(C)noc2C)[C@@H](C)CN([C@H](C)CO)C3=O)cc1 | inactive
60 | C[C@@H]1CN([C@H](C)CO)C(=O)c2cc(NC(=O)Nc3ccc4c(c3)OCO4)ccc2O[C@@H](C)CCCCO[C@H]1CN(C)Cc1ccc(C(F)(F)F)cc1 | active
61 | Nc1nc(Nc2ccccc2)nc2c1ncn2[C@@H]1O[C@H](CO)[C@@H](O)[C@H]1O | inactive
62 | C=C(/C=C\CNS(=O)(=O)c1ccc(C)cc1)[C@H](O)[C@H]1CCCN1S(=O)(=O)c1ccccc1[N+](=O)[O-] | inactive
